Experimental data published in the supplement of paper PMC12282887.
± gives the standard deviation of the averaged measurements.

What was measured:
Assay in all cases: promoter activity interaction Z-score (Lux/OD deviation from empty-vector control); higher = stronger promoter induction by the compound
[1] = tested on: E. coli BW25113 acrABp lux reporter
In short: (§1)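 Wild-type E. coli BW25113 and three single-gene deletion strains, each carrying a low-copy luxCDABE promoter reporter, were grown at 37°C in 40 µl LB Lennox per well of a 384-well plate. Every compound was applied at four 1:2 dilutions in biological duplicates, and OD600 and luminescence were read every 30 min for 12 h. Integration covered 0–8 h for wild type and 1–9 h for deletion strains, and wells under 10% of the median growth value were removed. Scores are Z-transformed residuals of growth-normalised luminescence fitted against a control.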

[2] = tested on: E. coli BW25113 marRABp lux reporter
In short: as §1

[3] = tested on: E. coli BW25113 micFp lux reporter
In short: as §1

[4] = tested on: E. coli BW25113 ompFp lux reporter
In short: as §1

[5] = tested on: E. coli BW25113 robp lux reporter
In short: as §1

[6] = tested on: E. coli BW25113 soxSp lux reporter
In short: as §1

[7] = tested on: E. coli BW25113 tolCp lux reporter
In short: as §1

[8] = 17 µg/ml, genetic background: wild type
[9] = 17 µg/ml, genetic background: ΔmarA
[10] = 17 µg/ml, genetic background: Δrob
[11] = 17 µg/ml, genetic background: ΔsoxS
[12] = 34 µg/ml, genetic background: wild type
[13] = 34 µg/ml, genetic background: ΔmarA
[14] = 34 µg/ml, genetic background: Δrob
[15] = 34 µg/ml, genetic background: ΔsoxS
[16] = 68.1 µg/ml, genetic background: wild type
[17] = 68.1 µg/ml, genetic background: ΔmarA
[18] = 68.1 µg/ml, genetic background: Δrob
[19] = 68.1 µg/ml, genetic background: ΔsoxS
[20] = 136.2 µg/ml, genetic background: wild type
[21] = 136.2 µg/ml, genetic background: ΔmarA
[22] = 136.2 µg/ml, genetic background: Δrob
[23] = 136.2 µg/ml, genetic background: ΔsoxS

## C[C@]12CC[C@@H]3c4ccc(O)cc4CC[C@H]3[C@@H]1CC[C@@H]2O [Estradiol]
[1]; [8]
  promoter activity interaction Z-score: 0.298 ± 0.0088
[1]; [9]
  promoter activity interaction Z-score: -0.217 ± 0.5
[1]; [10]
  promoter activity interaction Z-score: -0.138 ± 0.15
[1]; [11]
  promoter activity interaction Z-score: -0.335 ± 0.57
[1]; [12]
  promoter activity interaction Z-score: 0.101 ± 0.01
[1]; [13]
  promoter activity interaction Z-score: 0.101 ± 1.4
[1]; [14]
  promoter activity interaction Z-score: -0.0321 ± 0.063
[1]; [15]
  promoter activity interaction Z-score: -0.0568 ± 0.0019
[1]; [16]
  promoter activity interaction Z-score: -0.0194 ± 0.39
[1]; [17]
  promoter activity interaction Z-score: 1.6 ± 0.16
[1]; [18]
  promoter activity interaction Z-score: -0.247 ± 0.35
[1]; [19]
  promoter activity interaction Z-score: -0.0269 ± 0.066
[1]; [20]
  promoter activity interaction Z-score: 0.225 ± 0.041
[1]; [21]
  promoter activity interaction Z-score: -0.22 ± 0.31
[1]; [22]
  promoter activity interaction Z-score: -0.28 ± 0.4
[1]; [23]
  promoter activity interaction Z-score: 0.453 ± 0.73
[2]; [8]
  promoter activity interaction Z-score: 0.0618 ± 0.2
[2]; [9]
  promoter activity interaction Z-score: -0.313 ± 0.021
[2]; [10]
  promoter activity interaction Z-score: -0.258 ± 0.042
[2]; [11]
  promoter activity interaction Z-score: -0.0159 ± 0.095
[2]; [12]
  promoter activity interaction Z-score: -0.352 ± 0.0081
[2]; [13]
  promoter activity interaction Z-score: -0.312 ± 0.088
[2]; [14]
  promoter activity interaction Z-score: -0.348 ± 0.044
[2]; [15]
  promoter activity interaction Z-score: 0.0387 ± 0.037
[2]; [16]
  promoter activity interaction Z-score: -0.254 ± 0.14
[2]; [17]
  promoter activity interaction Z-score: -0.263 ± 0.18
[2]; [18]
  promoter activity interaction Z-score: -0.158 ± 0.23
[2]; [19]
  promoter activity interaction Z-score: -0.162 ± 0.022
[2]; [20]
  promoter activity interaction Z-score: -0.478 ± 0.16
[2]; [21]
  promoter activity interaction Z-score: -0.488 ± 0.082
[2]; [22]
  promoter activity interaction Z-score: -0.392 ± 0.36
[2]; [23]
  promoter activity interaction Z-score: 0.155 ± 0.22
[3]; [8]
  promoter activity interaction Z-score: 0.105 ± 0.31
[3]; [9]
  promoter activity interaction Z-score: -0.0854 ± 0.0072
[3]; [10]
  promoter activity interaction Z-score: -0.132 ± 0.0023
[3]; [11]
  promoter activity interaction Z-score: -0.254 ± 0.061
[3]; [12]
  promoter activity interaction Z-score: -0.221 ± 0.34
[3]; [13]
  promoter activity interaction Z-score: -0.0642 ± 0.01
[3]; [14]
  promoter activity interaction Z-score: -0.194 ± 0.16
[3]; [15]
  promoter activity interaction Z-score: 0.292 ± 0.13
[3]; [16]
  promoter activity interaction Z-score: 0.178 ± 0.23
[3]; [17]
  promoter activity interaction Z-score: 0.0617 ± 0.15
[3]; [18]
  promoter activity interaction Z-score: -0.166 ± 0.3
[3]; [19]
  promoter activity interaction Z-score: 0.179 ± 0.19
[3]; [20]
  promoter activity interaction Z-score: 0.028 ± 0.51
[3]; [21]
  promoter activity interaction Z-score: 0.118 ± 0.11
[3]; [22]
  promoter activity interaction Z-score: -0.079 ± 0.16
[3]; [23]
  promoter activity interaction Z-score: 0.578 ± 0.0079
[4]; [8]
  promoter activity interaction Z-score: 0.501 ± 0.11
[4]; [9]
  promoter activity interaction Z-score: -0.126 ± 0.37
[4]; [10]
  promoter activity interaction Z-score: -0.146 ± 0.11
[4]; [11]
  promoter activity interaction Z-score: 0.0169 ± 0.25
[4]; [12]
  promoter activity interaction Z-score: -0.603 ± 0.43
[4]; [13]
  promoter activity interaction Z-score: -0.0141 ± 0.44
[4]; [14]
  promoter activity interaction Z-score: -0.554 ± 0.48
[4]; [15]
  promoter activity interaction Z-score: -0.0316 ± 0.18
[4]; [16]
  promoter activity interaction Z-score: -0.329 ± 0.44
[4]; [17]
  promoter activity interaction Z-score: 0.821 ± 0.84
[4]; [18]
  promoter activity interaction Z-score: -0.486 ± 0.4
[4]; [19]
  promoter activity interaction Z-score: -0.581 ± 0.16
[4]; [20]
  promoter activity interaction Z-score: -0.397 ± 0.85
[4]; [21]
  promoter activity interaction Z-score: -0.336 ± 0.37
[4]; [22]
  promoter activity interaction Z-score: -0.534 ± 0.93
[4]; [23]
  promoter activity interaction Z-score: -0.638 ± 0.074
[5]; [8]
  promoter activity interaction Z-score: 0.7215 ± 0.0031
[5]; [9]
  promoter activity interaction Z-score: 0.25 ± 0.44
[5]; [10]
  promoter activity interaction Z-score: -0.0547 ± 0.13
[5]; [11]
  promoter activity interaction Z-score: 0.453 ± 0.085
[5]; [12]
  promoter activity interaction Z-score: -0.0162 ± 0.89
[5]; [13]
  promoter activity interaction Z-score: -0.0102 ± 0.92
[5]; [14]
  promoter activity interaction Z-score: -0.0213 ± 0.28
[5]; [15]
  promoter activity interaction Z-score: 0.926 ± 0.78
[5]; [16]
  promoter activity interaction Z-score: 0.13 ± 0.81
[5]; [17]
  promoter activity interaction Z-score: 1.9 ± 0.56
[5]; [18]
  promoter activity interaction Z-score: -0.509 ± 0.5
[5]; [19]
  promoter activity interaction Z-score: 0.373 ± 0.42
[5]; [20]
  promoter activity interaction Z-score: 0.104 ± 0.37
[5]; [21]
  promoter activity interaction Z-score: 0.282 ± 0.21
[5]; [22]
  promoter activity interaction Z-score: -0.478 ± 0.3
[5]; [23]
  promoter activity interaction Z-score: 0.863 ± 0.52
[6]; [8]
  promoter activity interaction Z-score: 0.266 ± 0.12
[6]; [9]
  promoter activity interaction Z-score: 0.0464 ± 0.17
[6]; [10]
  promoter activity interaction Z-score: -0.0494 ± 0.027
[6]; [11]
  promoter activity interaction Z-score: 0.159 ± 0.028
[6]; [12]
  promoter activity interaction Z-score: -0.15 ± 0.012
[6]; [13]
  promoter activity interaction Z-score: 0.102 ± 0.021
[6]; [14]
  promoter activity interaction Z-score: -0.334 ± 0.0093
[6]; [15]
  promoter activity interaction Z-score: 0.0514 ± 0.057
[6]; [16]
  promoter activity interaction Z-score: -0.196 ± 0.013
[6]; [17]
  promoter activity interaction Z-score: 0.057 ± 0.029
[6]; [18]
  promoter activity interaction Z-score: -0.104 ± 0.2
[6]; [19]
  promoter activity interaction Z-score: 0.254 ± 0.52
[6]; [20]
  promoter activity interaction Z-score: -0.422 ± 0.035
[6]; [21]
  promoter activity interaction Z-score: -0.276 ± 0.077
[6]; [22]
  promoter activity interaction Z-score: -0.275 ± 0.2
[6]; [23]
  promoter activity interaction Z-score: -0.137 ± 0.099
[7]; [8]
  promoter activity interaction Z-score: 0.895 ± 0.21
[7]; [9]
  promoter activity interaction Z-score: -0.343 ± 0.88
[7]; [10]
  promoter activity interaction Z-score: -0.103 ± 1
[7]; [11]
  promoter activity interaction Z-score: -0.491 ± 0.4
[7]; [12]
  promoter activity interaction Z-score: -0.0124 ± 0.71
[7]; [13]
  promoter activity interaction Z-score: -0.745 ± 0.26
[7]; [14]
  promoter activity interaction Z-score: -0.126 ± 1.3
[7]; [15]
  promoter activity interaction Z-score: 0.321 ± 0.44
[7]; [16]
  promoter activity interaction Z-score: -0.293 ± 0.52
[7]; [17]
  promoter activity interaction Z-score: 0.492 ± 0.095
[7]; [18]
  promoter activity interaction Z-score: 0.143 ± 0.3
[7]; [19]
  promoter activity interaction Z-score: 0.521 ± 0.57
[7]; [20]
  promoter activity interaction Z-score: 0.506 ± 0.79
[7]; [21]
  promoter activity interaction Z-score: -0.446 ± 0.55
[7]; [22]
  promoter activity interaction Z-score: -0.721 ± 0.35
[7]; [23]
  promoter activity interaction Z-score: 0.191 ± 0.75
